Experimental data from PubChem BioAssay (NCATS).
Several values for one entry are separate records, joined by “and”; a condition that tells them apart may be missing. Equal values may be shown once. Inconclusive results are not listed. Activity calls are given as the source filed them. Unless noted, calls come from the whole dose curve; as a rule, active = well fitted curve in either direction with a large enough effect (not every such curve was filed as active); inconclusive = small, poorly fitted or top-dose-only effect, or another doubt; inactive = flat fitted curve, though single readings scatter.

Assays:
[1] = AP1 Signaling Pathway (AID 357); conditions: ME-180 AP-1-bla reporter, EGF-induced, beta-lactamase ratio, 5 h;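 note: ME-180 reporter cells stimulated with EGF at its EC50 level; % is set by controls: 0 for no effect and ±100 for the full control effect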
In short: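 Titration-series screen for positive or negative modulators of EC50 EGF-induced signaling in ME-180 cells carrying an AP-1-driven beta-lactamase reporter. After 5 hours at 37 degrees Celsius, CCF4 460nm/530nm emission ratio gave %Activity; AC50 values derived.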

[2] = molecular target: Cytochrome P450 1A2 (Homo sapiens) (UniProt P05177); test: p450-cyp1a2 (AID 410; calls by dose curve;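 note: -100% = full effect of reference inhibitor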); conditions: recombinant CYP1A2, luciferin-ME demethylation, luminescence; series mostly up to 57 µM
In short: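 Inhibition was calculated relative to 57 uM furafylline (full inhibition). The reaction used human CYP1A2 at 20nM with Luciferin-ME at its Km, 100uM, driven by an NADPH-regenerating system for 60 min at room temperature.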

[3] = NFAT Signaling Pathway (AID 444); conditions: Jurkat NFAT-bla M1, carbachol, beta-lactamase ratio, 5 h;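 note: carbachol stimulus at about its EC50 of 1 µM final; % is set by controls: 0 for no effect and ±100 for the full control effect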
In short: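 Jurkat cells with NFAT-driven β-lactamase reporter and co-expressed M1 receptor, stimulated with carbachol (final 1 uM, ~EC50), compound titration, 5 h at 37 °C. CCF4 loaded 1 h at RT; 460/530 nm ratio gave %activity and AC50.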

[4] = Stat Signaling Pathway (AID 446); conditions: ME-180 SIE beta-lactamase reporter, IL-6 stimulated, 5 h;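 note: ME-180 cervical cancer cells given 40 pM IL-6 alongside compound; SIE-controlled beta-lactamase reporter measured as 460/530 nm FRET emission ratio; % is set by controls: 0 for no effect and ±100 for the full control effect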
In short: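 ME-180 cells carrying a SIE-driven beta-lactamase reporter are stimulated with 40 pM IL-6 for 5 h at 37C in the presence of compound. The 460/530 nm FRET substrate ratio is read after 2.5 h at RT. Data are normalised to 300 pM IL-6 and to 125 nM JAK inhibitor controls.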

[5] = molecular target: Glucocorticoid receptor (Homo sapiens) (UniProt P04150); test: GR-GFP Redistribution (AID 450;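 active = compounds whose dose series gives a full or clear partial fitted curve of increased nuclear translocation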; note: potency is the fitted concentration of half-maximal effect); conditions: U2OS GR-GFP nuclear translocation, laser cytometry, 2 h
[6] = molecular target: Glucocorticoid receptor (Homo sapiens) (UniProt P04150); test: GR-EFC Redistribution (AID 451; calls by dose curve; note: potency is the fitted concentration of half-maximal effect); conditions: CHO-K1 GR-EFC translocation, beta-gal luminescence, 2 h
In short: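 CHO-K1 cells expressing nuclear EA and GR-ED fragments of b-gal; compounds titrated up to 46 uM final, 2 h at 37 C. GR nuclear translocation read as complemented b-gal luminescence after 1 h RT detection.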

[7] = molecular target: Mitogen-activated protein kinase 10 (Mus musculus) (UniProt Q61831); test: JNK3 AlphaScreen Assay (AID 530); conditions: JNK3 lysate, c-Jun phosphorylation; series mostly up to 57.1 µM;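 note: kinase came from lysate of stimulated human HepG2 cells; signal reports phosphorylation of biotinylated GST-cJun 1-79 at Ser73 with 10 µM ATP; % is set by controls: 0 for no effect and ±100 for the full control effect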
In short: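 qHTS format: compounds tested as titrations against IL-1beta/TNF-alpha-activated HepG2 lysate JNK3 with biotin-GST-cJun substrate and 10 uM ATP at room temperature. Loss of anti-phospho-cJun AlphaScreen signal indicates inhibition.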

[8] = molecular target: 3',5'-cyclic-AMP phosphodiesterase 4B (Homo sapiens) (UniProt Q07343); test: qHTS Assay for Inhibitors of PDE-IV (AID 607; active = well fitted activation curve with a large enough effect in the main read-out, with a control signal flat, not every such curve was filed as active; note: % of control where 0% means no effect); conditions: HEK293 ACTOne CNG channel cells, membrane potential fluorescence; series mostly up to 22.9 µM
In short: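 HEK293 ACTOne cells with CNG channel (1000/well), endogenous PDE4; membrane potential dye, compounds up to 22.9 uM final. Fluorescence Ex 535/Em 590; RO 20-1724 (100 uM final) as reference.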

[9] = molecular target: Guanine nucleotide-binding protein G(i) subunit alpha-1 (Homo sapiens) (UniProt P63096); test: qHTS Assay for Inhibitors of RGS12 GoLoco Motif Activity (Green Fluorophore) (AID 879; active = well fitted curve in the direction sought with a large enough effect; an effect the other way counts as inactive or inconclusive;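 note: 0% = labeled peptide with Gαi1 and full inhibition = labeled peptide alone without protein; negative values mean loss of peptide binding seen as reduced polarization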); conditions: Galphai1/FITC-RGS12 GoLoco peptide, fluorescence polarization; series mostly up to 57.1 µM
In short: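 Fluorescence polarization assay: 50 nM Gαi1 with 10 nM FITC-labeled RGS12 GoLoco peptide in 10 mM Tris pH 7.5, 150 mM NaCl, 0.1 mM GDP, 0.05% NP40, 10 min at room temperature with compound.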

[10] = molecular target: Pyruvate kinase (Leishmania mexicana) (UniProt Q27686); test: qHTS Validation Assay for Inhibitors of Leishmania Mexicana Pyruvate Kinase (AID 945; active = well fitted curve in the direction sought with a large enough effect; an effect the other way counts as inactive or inconclusive;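 note: 0% = DMSO only neutral control wells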); conditions: purified L. mexicana pyruvate kinase, enzyme activity, E451W mutant enzyme; series mostly up to 57.5 µM
In short: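 Compounds are tested as eight-point concentration series. Reactions contain 0.2 nM LmPYK E451W, 0.5 mM PEP, 0.1 mM ADP, 7 mM MgCl2 and 50 mM KCl at pH 7.2, run 1 h at room temperature, then read by PKLight luminescence.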

[11] = molecular target: alpha-glucosidase (Oryza sativa, rice) (UniProt Q653V4); test: Counterscreen for Glucocerebrosidase Inhibitors: qHTS Assay for Rice alpha-Glucosidase at pH 5.0 (AID 997; active = well fitted curve in the direction sought with a large enough effect; an effect the other way counts as inactive or inconclusive;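 note: 0% = full activity with enzyme and -100% = basal without enzyme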); conditions: rice alpha-glucosidase enzyme activity; series mostly up to 76.9 µM
In short: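 Rice alpha-glucosidase (4 nM final) with 400 uM 4-methylumbelliferyl-alpha-D-glucopyranoside in citrate buffer pH 5.0, 20 min at room temperature, stopped at pH 10; fluorescence 365/440 nm, compounds 0.7 nM–77 uM, AC50 from Hill fits.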

[12] = qHTS Assay for Lipid Storage Modulators (AID 1519; calls by dose curve); conditions: Drosophila S3 cells, BODIPY lipid droplet/cell ratio, laser cytometry, cells loaded with oleic acid
In short: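 Cells seeded at 5,000 per well were treated with compounds over a concentration series and loaded with oleic acid (400 uM, as added). Lipid droplet fluorescence (488 nm excitation, 500-530 nm channel) was read by laser-scanning cytometry and normalized to 20 uM Triacsin C.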

[13] = molecular target: Ubiquitin carboxyl-terminal hydrolase 1 (Homo sapiens) (UniProt O94782); test: Inhibitors of USP1/UAF1: Pilot qHTS (AID 504865; active = well fitted curve in the direction sought with a large enough effect; an effect the other way counts as inactive or inconclusive;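 note: rhodamine fluorescence freed from ubiquitin-rhodamine substrate followed over time; top concentration of the series differs between compounds; % is set by controls: 0 for no effect and ±100 for the full control effect; nearly all actives have a fitted effect of over 35% in size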); conditions: purified USP1/UAF1, Ub-rhodamine cleavage fluorescence; series mostly up to 54.9 µM
In short: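 USP1/UAF1 complex at 1 nM preincubated 15 min at room temperature with compound, then Ub-Rho substrate added at 150 nM final. Fluorescence (480/540 nm) read kinetically in 50 mM HEPES pH 7.8, 0.5 mM EDTA, 1 mM TCEP, 0.1 mg/ml BSA, 0.01% Tween-20.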

[14] = qHTS profiling for inhibitors of Plasmodium falciparum proliferation (AID 504749; active = well fitted curve in the direction sought with a large enough effect; an effect the other way counts as inactive or inconclusive; note: potency is the fitted concentration of half-maximal effect; nearly all actives have a fitted effect of over 60% in size); conditions: P. falciparum in erythrocytes, SYBR Green DNA, 72 h; parasite line B
In short: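 Readout was DNA-dye fluorescence from lysed cultures, ex 485/em 535 nm. Parasitized red cells had grown 72 h with compound; data scaled between 0.29 uM artemisinin and DMSO wells and corrected using vehicle-only plates.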

Glucocorticoid receptor (Homo sapiens), sequence (P04150 whole entry, looked up, the tested form may be a part): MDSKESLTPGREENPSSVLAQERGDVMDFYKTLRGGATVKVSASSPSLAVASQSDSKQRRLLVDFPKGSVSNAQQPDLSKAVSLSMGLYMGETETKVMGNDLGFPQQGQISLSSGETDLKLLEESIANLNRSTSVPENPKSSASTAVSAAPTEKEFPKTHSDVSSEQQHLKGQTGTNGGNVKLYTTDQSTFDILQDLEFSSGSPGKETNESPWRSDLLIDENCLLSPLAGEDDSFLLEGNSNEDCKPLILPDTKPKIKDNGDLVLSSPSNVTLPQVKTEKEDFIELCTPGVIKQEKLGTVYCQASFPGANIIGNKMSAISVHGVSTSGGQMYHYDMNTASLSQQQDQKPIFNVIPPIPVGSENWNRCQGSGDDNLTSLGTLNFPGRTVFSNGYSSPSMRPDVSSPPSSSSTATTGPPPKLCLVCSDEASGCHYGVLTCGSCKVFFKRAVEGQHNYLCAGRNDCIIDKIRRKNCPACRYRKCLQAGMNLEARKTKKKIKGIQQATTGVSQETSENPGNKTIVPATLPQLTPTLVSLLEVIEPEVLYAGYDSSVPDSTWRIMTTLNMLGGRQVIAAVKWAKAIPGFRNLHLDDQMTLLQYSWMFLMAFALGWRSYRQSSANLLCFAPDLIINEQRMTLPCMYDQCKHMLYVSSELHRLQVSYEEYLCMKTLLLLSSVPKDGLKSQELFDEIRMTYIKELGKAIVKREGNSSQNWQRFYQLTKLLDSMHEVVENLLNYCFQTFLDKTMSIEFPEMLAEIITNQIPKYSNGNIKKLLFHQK
3',5'-cyclic-AMP phosphodiesterase 4B (Homo sapiens), sequence (Q07343 whole entry, looked up): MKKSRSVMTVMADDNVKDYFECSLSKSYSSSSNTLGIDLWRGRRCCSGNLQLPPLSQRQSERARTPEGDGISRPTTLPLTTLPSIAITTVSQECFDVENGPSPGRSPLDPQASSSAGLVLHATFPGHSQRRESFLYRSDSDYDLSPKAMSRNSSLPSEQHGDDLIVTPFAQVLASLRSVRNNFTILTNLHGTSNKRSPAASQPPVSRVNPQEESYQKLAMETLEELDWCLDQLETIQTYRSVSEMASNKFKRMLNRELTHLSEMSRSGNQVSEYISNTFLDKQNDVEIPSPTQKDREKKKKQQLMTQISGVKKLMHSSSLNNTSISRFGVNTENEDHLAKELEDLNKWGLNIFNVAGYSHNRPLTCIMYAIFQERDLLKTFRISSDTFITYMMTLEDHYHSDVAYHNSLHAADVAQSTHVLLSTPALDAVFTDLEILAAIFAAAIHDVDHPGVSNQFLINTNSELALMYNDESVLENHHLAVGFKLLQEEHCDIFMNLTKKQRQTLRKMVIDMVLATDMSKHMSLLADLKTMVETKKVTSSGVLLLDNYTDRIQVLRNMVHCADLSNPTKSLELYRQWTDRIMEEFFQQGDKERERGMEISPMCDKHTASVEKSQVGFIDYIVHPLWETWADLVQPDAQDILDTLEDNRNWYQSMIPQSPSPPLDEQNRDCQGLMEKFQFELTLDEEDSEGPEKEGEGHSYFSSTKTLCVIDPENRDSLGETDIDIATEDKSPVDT
Pyruvate kinase (Leishmania mexicana), sequence (Q27686 2-499 E452W): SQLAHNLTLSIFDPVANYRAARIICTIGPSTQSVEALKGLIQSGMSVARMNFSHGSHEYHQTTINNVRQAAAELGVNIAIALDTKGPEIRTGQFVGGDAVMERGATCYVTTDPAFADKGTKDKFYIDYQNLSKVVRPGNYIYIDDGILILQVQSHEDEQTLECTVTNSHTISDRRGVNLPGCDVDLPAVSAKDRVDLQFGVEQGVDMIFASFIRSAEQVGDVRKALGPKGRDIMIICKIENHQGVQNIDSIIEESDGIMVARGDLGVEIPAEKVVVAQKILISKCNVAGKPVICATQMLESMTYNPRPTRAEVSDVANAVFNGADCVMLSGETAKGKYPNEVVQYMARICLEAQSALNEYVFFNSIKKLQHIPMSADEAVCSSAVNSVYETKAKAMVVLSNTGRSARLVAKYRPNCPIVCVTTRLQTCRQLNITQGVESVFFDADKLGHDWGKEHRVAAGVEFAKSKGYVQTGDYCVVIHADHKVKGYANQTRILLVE
Guanine nucleotide-binding protein G(i) subunit alpha-1 (Homo sapiens), sequence (P63096 whole entry, looked up): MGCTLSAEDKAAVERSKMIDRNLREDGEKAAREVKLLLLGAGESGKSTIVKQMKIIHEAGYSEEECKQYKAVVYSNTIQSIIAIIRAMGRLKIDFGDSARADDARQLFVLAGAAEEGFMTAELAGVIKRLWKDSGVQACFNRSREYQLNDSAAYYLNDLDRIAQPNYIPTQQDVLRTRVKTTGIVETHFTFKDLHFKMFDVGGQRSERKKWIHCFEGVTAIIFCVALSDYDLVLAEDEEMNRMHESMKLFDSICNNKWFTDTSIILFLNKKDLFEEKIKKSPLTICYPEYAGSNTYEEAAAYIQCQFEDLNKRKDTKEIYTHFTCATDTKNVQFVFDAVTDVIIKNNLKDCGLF
Ubiquitin carboxyl-terminal hydrolase 1 (Homo sapiens), sequence (O94782 whole entry, looked up): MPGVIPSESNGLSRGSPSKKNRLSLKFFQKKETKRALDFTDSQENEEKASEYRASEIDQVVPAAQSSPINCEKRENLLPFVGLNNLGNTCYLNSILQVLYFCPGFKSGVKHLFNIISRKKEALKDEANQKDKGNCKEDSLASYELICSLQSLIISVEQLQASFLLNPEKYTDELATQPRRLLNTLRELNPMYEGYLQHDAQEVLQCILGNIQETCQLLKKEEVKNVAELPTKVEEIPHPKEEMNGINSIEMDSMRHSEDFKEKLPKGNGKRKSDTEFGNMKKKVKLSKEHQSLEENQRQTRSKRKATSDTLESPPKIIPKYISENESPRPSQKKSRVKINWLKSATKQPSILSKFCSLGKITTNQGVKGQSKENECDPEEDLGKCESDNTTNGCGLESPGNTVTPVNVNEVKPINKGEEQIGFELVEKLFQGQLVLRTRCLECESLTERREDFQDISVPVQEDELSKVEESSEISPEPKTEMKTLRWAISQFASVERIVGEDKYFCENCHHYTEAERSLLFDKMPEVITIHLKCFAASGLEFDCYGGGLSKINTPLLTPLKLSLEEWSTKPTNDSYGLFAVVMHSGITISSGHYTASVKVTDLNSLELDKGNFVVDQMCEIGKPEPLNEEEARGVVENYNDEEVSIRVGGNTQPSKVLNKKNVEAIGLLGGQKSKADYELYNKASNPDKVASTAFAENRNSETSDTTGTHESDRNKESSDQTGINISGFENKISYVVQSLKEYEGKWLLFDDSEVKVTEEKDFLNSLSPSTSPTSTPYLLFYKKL
Cytochrome P450 1A2 (Homo sapiens), sequence (P05177 whole entry, looked up): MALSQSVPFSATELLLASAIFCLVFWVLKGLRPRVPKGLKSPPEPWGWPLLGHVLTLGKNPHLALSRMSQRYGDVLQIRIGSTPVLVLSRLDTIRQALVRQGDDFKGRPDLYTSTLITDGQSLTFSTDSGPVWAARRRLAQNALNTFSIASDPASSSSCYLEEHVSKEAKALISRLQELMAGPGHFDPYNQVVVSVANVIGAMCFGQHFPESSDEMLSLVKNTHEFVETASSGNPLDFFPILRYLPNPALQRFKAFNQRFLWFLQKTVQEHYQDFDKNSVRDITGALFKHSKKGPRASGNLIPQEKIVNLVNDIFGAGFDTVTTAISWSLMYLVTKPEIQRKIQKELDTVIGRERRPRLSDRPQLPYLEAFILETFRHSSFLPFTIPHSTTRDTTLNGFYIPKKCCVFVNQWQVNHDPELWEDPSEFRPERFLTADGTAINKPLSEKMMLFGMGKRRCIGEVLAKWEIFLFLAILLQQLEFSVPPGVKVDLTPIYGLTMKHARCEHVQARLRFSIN

C[C@@H](CCc1ccccc1)NC[C@H](O)c1ccc(O)c(C(N)=O)c1
active: Potency [14] 10 µM
-10.3%: max response ([12]; measured here: cell count channel max response)
inactive: activity change, negative = inhibition ([1]; at 17.2 µM (top of the series)) 10.2% | activity change, negative = inhibition ([1]; at 38 µM (top of the series)) 8.69% | Potency [2] | activity change, negative = inhibition ([3]; at 17.2 µM (top of the series)) -19.2% | activity change, negative = inhibition ([3]; at 38 µM (top of the series)) -1.34% | activity, negative = inhibition ([4]; at 17.2 µM (top of the series)) -0.55% | activity, negative = inhibition ([4]; at 38 µM (top of the series)) 4.03% | Potency [5] > 46 µM and > 20.6 µM | Potency [6] > 46 µM and > 20.6 µM | Potency [7] | Potency [8] | Potency [9] | outcome [10] | outcome [11] | activity change, negative = inhibition ([12]; at 25.7 µM (top of the series)) -1.75% | Potency [13]
-13.3%: max response ([12]; measured here: lipid channel max response)
